Laboratory results published in PubChem BioAssay (NCI).
This is part of a sample that, as a whole, favours compounds with a hit. Of some 83,000 tested, about 20% had one in any assay.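 Treatment: one concentration, 48 hours, 96-well format. Scoring: percent growth, with anything below 10 considered active.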 Values without a mark were called inactive. Calls of active or inactive are those of the source.

How the values were obtained:
Assay in all cases: NCI-60 one-dose screen, 48 h (100 = growth as untreated, 0 = no growth, -100 = all killed)
Details in all cases: 10 µM unless noted
DU-145 prostate = test system: DU-145 prostate
K-562 leukemia = test system: K-562 leukemia
MALME-3M melanoma = test system: MALME-3M melanoma
MDA-MB-231 breast = test system: MDA-MB-231 breast
RXF 393 renal = test system: RXF 393 renal
SF-268 CNS = test system: SF-268 CNS
SF-295 CNS = test system: SF-295 CNS
SF-539 CNS = test system: SF-539 CNS
UACC-257 melanoma = test system: UACC-257 melanoma
M14 melanoma = test system: M14 melanoma

SMILES | growth (DU-145 prostate) | growth (K-562 leukemia) | growth (MALME-3M melanoma) | growth (MDA-MB-231 breast) | growth (RXF 393 renal) | growth (SF-268 CNS) | growth (SF-295 CNS) | growth (SF-539 CNS) | growth (UACC-257 melanoma) | growth (M14 melanoma)
COC(CC(F)F)c1cn(S(=O)(=O)c2ccc(C)cc2)c2ccccc12 (stereo not given) | 21.3% | 14.5% | 50.9% | 38.2% | 39.4% | 42% | 15% | 15.7% | 37.1% | 7.65% (active)
Cc1nc2sc(C(=O)Nc3cccc(Br)c3)c(N)c2cc1C(O)c1ccccc1 (stereo not given) | 23.8% | 7.97% (active) | 55% | 24.2% | 28.2% | 42.4% | 40.2% | 6.22% (active) | 38.8% | 16.7%
COc1cc2c(cc1OC)C(C)N(S(N)(=O)=O)CC2 (stereo not given) | 105% | 103% | 105% | 101% | 113% | 96.2% | 104% | 97.7% | 100% | 91.8%
CSc1nnc(-c2cc3c([nH]c4ccccc43)c(-c3cccc(O)c3)n2)n1-c1ccccc1 | 33.9% | 15.8% | 22.1% | 34.6% | 9.95% (active) | 39.5% | 24.8% | -7.08% (active) | 59.9% | 14.5%
O=[N+]([O-])c1cccc(-c2nc3cc4nc5ccccc5[nH]c4cc3n2)c1 | 106% | 90.9% | 113% | 110% | 115% | 98.2% | 100% | 106% | 98.3% | 103%
COc1ccc2cc1Oc1ccc(cc1)C[C@H]1c3c(cc4c(c3Oc3cc5c(cc3OC)CCN(C)[C@@H]5C2)OCO4)CCN1C | 59.6% | -2.72% (active) | -46.1% (active) | -5.97% (active) | -18.7% (active) | 36.4% | 58.1% | -55.7% (active) | -78.4% (active) | -86.2% (active)
CCOC(=O)c1ccc2c(c1)nc(-c1ccccc1)n2C1CCCCC1 | 105% | 73.1% | 112% | 102% | 112% | 108% | 94.4% | 104% | 78.2% | 88.3%
Cc1c[n+](Cc2ccc3ccccc3c2)cn1Cc1ccc2ccccc2c1 | 37.1% | 8.82% (active) | 0.847% (active) | -8.23% (active) | 2.91% (active) | 24.3% | 45.5% | 33.1% | -26.1% (active) | -15.5% (active)
Cc1ccc(C(=O)c2ccc(CC(=O)N/N=C/c3ccccc3O)n2C)cc1 | 89.6% | 84.2% | 91.4% | 82.6% | 89.6% | 70.9% | 97.7% | 89.1% | 95.3% | 82.9%
C=C(C)[C@@H]1CC[C@]2(C(=O)N3CCOCC3)CC[C@]3(C)[C@H](CC[C@@H]4[C@@]5(C)C/C(=C/c6ccncc6)C(=O)C(C)(C)[C@@H]5CC[C@]43C)[C@@H]12 | 77.9% | 38.6% | 77.5% | 78.6% | 52.3% | 66.3% | 85.9% | 78.5% | 53.7% | 75%
CC(C)(Sc1cc(C(C)(C)C)c(O)c(C(C)(C)C)c1)Sc1cc(C(C)(C)C)c(OC(=O)CCCC(=O)O)c(C(C)(C)C)c1 | 59.4% | 41.6% | 75.4% | 74.2% | 73.3% | 63.1% | 50.4% | 62.7% | 74.6% | 54.6%
CSc1nc2ccccc2cc1/C=[N+](\[O-])c1ccccc1 | 87.7% | 15.1% | 46.1% | 46.5% | 83.8% | 56.6% | 86.7% | 19.7% | 90% | 27.6%
N#CSCC1CC(O)(c2ccccc2)CC(c2ccc(F)cc2)O1 (stereo not given) | -27.8% (active) | 20.7% | 29.1% | -1.42% (active) | -35.3% (active) | -26.3% (active) | -17.2% (active) | 21% | 69.1% | -35.6% (active)
